Source: PubChem BioAssay (National Center for Advancing Translational Sciences (NCATS))
Only some compounds are listed: those with a hit (about 21% of all), similar ones and a draw of the others.
Pf growth 48h – P. falciparum growth inhibition at 48 hours (one generation); P. falciparum luciferase growth in erythrocytes, 48 h; Potency, µM (series often up to 28.7 µM), usual class: inhibitors; 310,000 tested, 5.9% active
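Cell-based growth assay: transgenic P. falciparum expressing firefly luciferase, cultured in red cells within RPMI 1640 containing 0.5% w/v Albumax, 24 mM bicarbonate and gentamycin. A drop in luciferase activity indicates inhibition.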
Shiga toxin inh – blocks Shiga toxin action in Vero cells. Vero cells, Shiga toxin protein synthesis inhibition reporter. inhibition, % at 38.7 µM. 290,000 tested, 9.2% active; in the data active = inhibition mostly above about 28%, no sharp cut-off; inactive = mostly below about 43%
FBPA Giardia inh – Giardia lamblia aldolase inhibition | A8B2U2 | purified Giardia FBPA | Potency, µM (titrated, usually from 59.6 µM), hits mostly inhibitors | 290,000 tested, 0.71% active | AID 2451; also: nearly all actives have a fitted effect of over 55% in size
Target sequence (A8B2U2 whole entry, looked up): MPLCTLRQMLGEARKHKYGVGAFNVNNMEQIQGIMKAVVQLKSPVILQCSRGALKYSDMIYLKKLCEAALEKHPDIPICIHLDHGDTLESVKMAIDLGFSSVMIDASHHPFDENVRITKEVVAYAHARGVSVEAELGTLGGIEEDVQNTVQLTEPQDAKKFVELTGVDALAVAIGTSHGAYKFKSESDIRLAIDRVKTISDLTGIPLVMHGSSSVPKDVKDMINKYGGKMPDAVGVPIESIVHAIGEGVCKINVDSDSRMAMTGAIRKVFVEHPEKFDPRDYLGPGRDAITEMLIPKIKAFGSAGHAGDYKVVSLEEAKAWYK
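Giardia FBPA (40 nM reagent) was preincubated 10 min at RT with compound (up to 57.5 uM final), then substrate plus GAPDH/TPI/NAD/arsenate coupling system with diaphorase/resazurin was added; resorufin fluorescence (525/598 nm) was read after 20 min.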
CHX counter – affects cycloheximide protein synthesis inhibition readout, counter-screen; cell reporter, cycloheximide protein synthesis inhibition counterscreen; max response, %; 300,000 tested, 12% active; in the data active = max response mostly above about 13%, no sharp cut-off; inactive = mostly below about 14%; also: read at 38.3 µM for the half of the compounds with a filed dose
Pf growth 96h – P. falciparum growth inhibition at 96 hours; AID 504834; P. falciparum luciferase reporter growth, 96 h; 320,000 tested, 6.9% active; Potency, µM (doses to about 28.7 µM), actives largely listed as inhibitors
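Two-generation exposure (96 h) targets delayed-death phenotype. Reporter parasites carrying integrated firefly luciferase, in red cells at 2% hematocrit and 0.05% parasitemia final, kept at 37 C, 5% CO2; luminescence loss indicates inhibition.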
NS1 inh – inhibitors of influenza NS1 protein function; Potency, µM (doses to about 46.1 µM); 270,000 tested, 0.4% active; AID 2326; calls by dose curve; also: actives are rising curves; nearly all actives have a fitted effect of over 50% in size
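Read-out: OD600 growth recovery of NS1-expressing budding yeast. Cells grown overnight at 30C in -URA glucose medium, washed, resuspended and diluted 1:100 in 2% galactose assay medium, pH 6.0. Same strain lacking NS1 served as positive control.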
Large screens that a line does not name were inactive. Unless noted, calls follow the shape of the dose curve; as a rule, active = well fitted curve in the direction sought with a large enough effect; inconclusive = small, poorly fitted or top-dose-only effect, or another doubt; inactive = no such curve, though single readings can be large; an effect the other way counts as inactive or inconclusive.

CCn1cc(C(=O)NCc2ccco2)c(=O)c2cc(F)c(N3CCN(C(=O)c4ccco4)CC3)cc21	Pf growth 48h 7.4µM
CCOC(=O)C1(Cc2ccccc2)CCCN(C(=O)c2cnn(CC)c2)C1 (stereo not given)	Shiga toxin inh 73, CHX counter 29, Pf growth 96h inconclusive
O=C1CC(c2ccco2)CC(O)=C1C=NCCO (stereo not given)	none
Cc1ccc2c(CN3CCOCC3)cc(=O)oc2c1C	Pf growth 96h inconclusive
CCn1cc([N+](=O)[O-])c(C(=O)N2CCCC2)n1	none (no result: Pf growth 96h)
COc1ccc([C@]23Cc4cc(C#N)ccc4C(O2)c2c(cc(C)n(-c4ccccc4)c2=O)O3)cc1	Pf growth 48h inconclusive, Pf growth 96h inconclusive
O=C(CNc1cccc2ccccc12)N/N=C/c1ccccn1	Pf growth 48h inconclusive, FBPA Giardia inh inconclusive
Cc1ccc(CNC(=O)c2ccc(N(C)C)cc2)cc1	Shiga toxin inh 61, CHX counter 23 (no result: NS1 inh)
Cc1ccc(NC(=O)CCNS(=O)(=O)c2ccc3[nH]c(=O)oc3c2)c(Cl)c1	FBPA Giardia inh inconclusive
Cn1c(-c2ccc(-c3ccccc3)cc2)c[nH]c1=S	Pf growth 48h 5.2µM, Shiga toxin inh 69, CHX counter 31, Pf growth 96h inconclusive
Cc1nn(Cc2ccccc2)c(Cl)c1C(=O)O	none (no result: NS1 inh)
COc1cccc(CNC(=O)CCCC(=O)NC(C)CCc2ccccc2)c1 (stereo not given)	Pf growth 96h inconclusive
O=C(CSCc1ccc(Cl)cc1)Nc1cc([N+](=O)[O-])ccc1O	Pf growth 48h inconclusive, Shiga toxin inh 46
Cc1nn(-c2ccccc2)c(C)c1C(=O)NCc1ccccc1F	none
CSc1ccc(CNc2ccc(Cl)cc2)cc1	Shiga toxin inh 79, CHX counter 27
COCCn1c(-c2ccc(C)cc2)nc2oc3cc(OC)ccc3c(=O)c2c1=O	Pf growth 48h 4.1µM, Pf growth 96h inconclusive
Cc1nc2ccccc2cc1C(=O)N(C)Cc1ccccc1	none
CC1(c2ccccc2)NC(=O)N(CC(=O)Nc2nc(-c3ccccn3)cs2)C1=O (stereo not given)	Pf growth 96h inconclusive (no result: Shiga toxin inh, FBPA Giardia inh, CHX counter, NS1 inh)
O=C(Nc1ccc2c(c1)OCCO2)c1ccc(Cl)c([N+](=O)[O-])c1	Shiga toxin inh active, CHX counter 56
Cc1nn(C(C)C(=O)NCc2ccc(Cl)cc2)c(=O)c2cc3occc3n12 (stereo not given)	Pf growth 96h inconclusive (no result: FBPA Giardia inh)
CC(=C/c1ccco1)/C=N/NC(=O)c1ccncc1	FBPA Giardia inh inconclusive
CC(=O)N(C)C(c1ccc(N(C)C)cc1)c1nnnn1-c1c(C)cccc1C (stereo not given)	Pf growth 48h 5.2µM, Pf growth 96h 5.2µM
COc1ccc(NC(=O)c2nn(C)c(C(=O)Nc3ccc(OC)cc3)c2[N+](=O)[O-])cc1	Pf growth 96h inconclusive (no result: Shiga toxin inh)
CSC(=S)N/N=C(\C)c1ccc(Br)cc1	Pf growth 48h inconclusive, Shiga toxin inh 45, CHX counter 29
Nc1[nH][nH]c(=O)c1N=Nc1cccc(Cl)c1	none
Cc1cc2oc(=O)cc(CN3CCOCC3)c2c(C)c1Cl	none
O=[N+]([O-])c1cccc(/C=N\Nc2ccc3ccccc3n2)c1O	none (no result: Pf growth 48h, Shiga toxin inh, FBPA Giardia inh, CHX counter, Pf growth 96h)
Cc1ccc(C)c(-n2c(CNC(=O)c3ccco3)nnc2SCC(=O)N2CCc3ccccc32)c1	Pf growth 96h 13.1µM
NC(=O)c1ccsc1NC(=O)CCS(=O)(=O)c1ccc(F)cc1	Pf growth 48h inconclusive (no result: Shiga toxin inh, FBPA Giardia inh, CHX counter, NS1 inh)
COc1ccc(C(=O)O)cc1S(=O)(=O)NCCc1ccccn1	none
Cc1ccccc1OCCC(=O)N(Cc1ccccc1)c1c(N)n(Cc2ccccc2)c(=O)[nH]c1=O	Pf growth 48h inconclusive, Pf growth 96h inconclusive (no result: FBPA Giardia inh)
O=C(O)Cn1cc(CN2CCOCC2)c2ccccc21	none (no result: Shiga toxin inh)
Cc1cc(C)nc(N/N=C2/CCSc3ccc(F)cc32)n1	Pf growth 48h inconclusive, Pf growth 96h 10µM
O=[N+]([O-])c1ccc(NCCNc2ccc(Cl)nn2)cc1	none (no result: Pf growth 48h)
CC(=O)NCCCNc1ccc([N+](=O)[O-])cc1	Shiga toxin inh 35, CHX counter 23
CCOC(=O)C1=C(C)OC(N)=C(C#N)C1c1cc2cc(C)ccc2nc1N1CCCCC1 (stereo not given)	Pf growth 48h inconclusive, Shiga toxin inh 45, FBPA Giardia inh inconclusive
O=C(N/N=C/c1cccs1)c1ccc2ncccc2c1	Shiga toxin inh 46
COc1ccc(-c2c[n+]3c(n2-c2ccccc2)SCC3)cc1	Pf growth 48h inconclusive, Pf growth 96h inconclusive
C/C(=N\OCC(=O)OCC(=O)N(C)c1ccccc1)c1ccc2c(c1)OCO2	none (no result: Shiga toxin inh, FBPA Giardia inh, CHX counter, NS1 inh)
Cc1ccc(N(CC(=O)NCCSCc2ccco2)S(=O)(=O)c2ccc(C)cc2)cc1	Pf growth 48h inconclusive, Pf growth 96h 6.6µM
CC(=O)Nc1ccc(NC(=O)COc2ccc(S(=O)(=O)N3CCCC3)cc2)cc1	Pf growth 48h inconclusive, Pf growth 96h inconclusive
Cc1cccc(-c2nc3ccccc3c(=O)[nH]2)c1	Shiga toxin inh 73, CHX counter 23
CC1CCCN(c2ccc([N+](=O)[O-])s2)C1 (stereo not given)	CHX counter 16 (no result: NS1 inh)
CC(SCC(=O)Nc1ccccc1)c1nc2ccccc2c(=O)[nH]1 (stereo not given)	FBPA Giardia inh inconclusive, Pf growth 96h inconclusive
CCc1nn(C(C)C(=O)Nc2cccc(C)c2C)c(=O)c2cc3occc3n12 (stereo not given)	Pf growth 48h 9.3µM
CCOC(=O)c1ccccc1NC(=O)C1CSC2(C)CCC(=O)N12 (stereo not given)	none
C/C(=N\NC(=O)C1CC1)c1ccc(Cl)c(Cl)c1	Pf growth 96h 4.1µM (no result: Pf growth 48h)
CC(C)[C@@H](CC(=O)N[C@@H]1CCNC[C@H]1C(=O)N[C@H](CC(=O)N[C@@H](CCC(=O)O)CC(=O)O)Cc1ccccc1)NC(=O)C[C@H](Cc1ccccc1)NC(=O)[C@@H]1CNCC[C@H]1N	none (no result: Pf growth 48h, Shiga toxin inh, CHX counter, Pf growth 96h, NS1 inh)
CC(C)(C)c1ccc(S(=O)(=O)NCC(=O)N2CCN(Cc3ccccc3)CC2)cc1	none
CCN1C(=O)/C(=C/c2ccc(N3CCCC3)cc2)NC1=S	CHX counter 65.7, Pf growth 96h 8.28µM, NS1 inh inconclusive
N#Cc1c(NC(=S)NC(=O)c2ccccc2)sc2c1CCC2	CHX counter 32
COc1ccc(C(=O)NC(=S)Nc2ccc(S(N)(=O)=O)cc2)cc1	FBPA Giardia inh inconclusive, CHX counter 18, Pf growth 96h inconclusive
CCOC(=O)c1c(C)[nH]c(C)c1C(=O)CSc1nc2ccccc2c(=O)n1-c1ccc(CC)cc1	Pf growth 48h inconclusive, Pf growth 96h 9.3µM
C/C=C/C(=O)N1CC2(CC(c3cccc(NC(=O)/C(C)=C/C)c3)=NO2)C[C@H]1C(N)=O (stereo not given in full)	none
Cn1c(SCC(=O)c2ccc3c(c2)OCO3)nnc1C1COc2ccccc2O1 (stereo not given)	Pf growth 48h inconclusive, Pf growth 96h 11.7µM, NS1 inh inconclusive
CCOc1cc(C(=O)N/N=C(\C)Cc2ccc(OC)cc2)cc(OCC)c1OCC	none
Cn1c(=O)n(C)c2cc(NC(=O)COc3ccc(F)cc3)ccc21	none
Cc1cc(Nc2ccc3c(c2)OCCO3)n2ncnc2n1	Pf growth 48h inconclusive, NS1 inh inconclusive
CC(=O)c1cc(-c2ccccc2)n(CCC(=O)NC2CCCCC2)c1C	Pf growth 96h 10µM
CC(NC(=O)c1ccccc1Cl)C1COc2ccccc2O1 (stereo not given)	Shiga toxin inh 51.0, CHX counter 31.2
